Test results taken from the supplement of paper PMC8728848.
The sample as a whole holds a higher share of the strongest signals than the screen did.

Key:
Experiment in all cases: glycan array binding signal (z-score within array); higher = stronger binding
Conditions in all cases: glycan notation: IUPAC condensed, linker removed
[1] = target: Fuc(a1-2)Gal(b1-3)GalNAc(b1-3)Gal(a1-4)Gal(b1-4)Glc
How it was run: (§1)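 Glycan array data came from 3228 arrays in the Consortium for Functional Glycomics database, and only arrays with an available protein sequence were kept. Glycan names were put into IUPAC-condensed notation, and columns mapping to the same glycan were averaged. The binding signal is a within-array Z-score, averaged across arrays of one protein sequence run at different concentrations or buffers and across linkers. A negative Z-score can be read as non-binding.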

[2] = target: Fuc(a1-2)Gal(b1-3)[Fuc(a1-4)]GlcNAc(b1-3)[Gal(b1-4)GlcNAc(b1-6)]Gal(b1-4)Glc
How it was run: as §1

[3] = target: Fuc(a1-2)Gal(b1-4)[Fuc(a1-3)]GlcNAc(b1-3)GalNAc
How it was run: as §1

[4] = target: Fuc(a1-2)[GalNAc(a1-3)]Gal(b1-4)GlcNAc(b1-2)Man(a1-3)[Fuc(a1-2)[GalNAc(a1-3)]Gal(b1-4)GlcNAc(b1-2)Man(a1-6)]Man(b1-4)GlcNAc(b1-4)GlcNAc
How it was run: as §1

[5] = target: Fuc(a1-2)[GalNAc(b1-3)]Gal
How it was run: as §1

[6] = target: Fuc(a1-3)[Gal(b1-4)]GlcNAc(b1-2)Man(a1-3)[Fuc(a1-3)[Gal(b1-4)]GlcNAc(b1-2)Man(a1-6)]Man(b1-4)GlcNAc(b1-4)GlcNAc
How it was run: as §1

[7] = target: Fuc(a1-3)[Gal(b1-4)]GlcNAc(b1-3)GalNAc
How it was run: as §1

[8] = target: Gal(a1-3)Gal(b1-3)GlcNAc(b1-2)Man(a1-3)[Gal(a1-3)Gal(b1-3)GlcNAc(b1-2)Man(a1-6)]Man(b1-4)GlcNAc(b1-4)GlcNAc
How it was run: as §1

[9] = target: Gal(a1-3)Gal(b1-3)[Fuc(a1-4)]GlcNAc(b1-2)Man(a1-3)[Gal(a1-3)Gal(b1-3)[Fuc(a1-4)]GlcNAc(b1-2)Man(a1-6)]Man(b1-4)GlcNAc(b1-4)GlcNAc
How it was run: as §1

Gal(a1-4)Gal(b1-4)GlcNAc = target: Gal(a1-4)Gal(b1-4)GlcNAc
How it was run: as §1

[10] = target: Gal(a1-4)Gal(b1-4)GlcNAc(b1-2)Man(a1-3)[Gal(a1-4)Gal(b1-4)GlcNAc(b1-2)Man(a1-6)]Man(b1-4)GlcNAc(b1-4)GlcNAc
How it was run: as §1

[11] = target: Gal(a1-4)Gal(b1-4)GlcNAc(b1-3)Gal(b1-4)Glc
How it was run: as §1

Gal(b1-3)Gal(b1-4)GlcNAc = target: Gal(b1-3)Gal(b1-4)GlcNAc
How it was run: as §1

[12] = target: Gal(b1-3)GlcNAc(b1-3)Gal(b1-3)GlcNAc
How it was run: as §1

[13] = target: Gal(b1-3)GlcNAc(b1-3)Gal(b1-4)GlcNAc
How it was run: as §1

[14] = target: Gal(b1-3)[Neu5Ac(a2-6)]GalNAc
How it was run: as §1

[15] = target: Gal(b1-4)GlcNAc(b1-2)Man(a1-3)[Man(a1-6)]Man(b1-4)GlcNAc(b1-4)GlcNAc
How it was run: as §1

[16] = target: Gal(b1-4)GlcNAc(b1-3)[Gal(b1-4)GlcNAc(b1-6)]GalNAc
How it was run: as §1

Gal3S(b1-4)Glc = target: Gal3S(b1-4)Glc
How it was run: as §1

[17] = target: GalNAc(b1-3)Gal(a1-4)Gal(b1-4)GlcNAc(b1-3)Gal(b1-4)Glc
How it was run: as §1

[18] = target: GalNAc(b1-3)Gal(a1-6)Gal(b1-4)Glc
How it was run: as §1

GlcA(b1-3)GlcNAc = target: GlcA(b1-3)GlcNAc
How it was run: as §1

[19] = target: GlcNAc(a1-4)Gal(b1-4)GlcNAc
How it was run: as §1

[20] = target: GlcNAc(a1-4)Gal(b1-4)GlcNAc(b1-3)Gal(b1-4)[Fuc(a1-3)]GlcNAc(b1-3)Gal(b1-4)[Fuc(a1-3)]GlcNAc
How it was run: as §1

[21] = target: GlcNAc(b1-2)Man(a1-3)[GlcNAc(b1-2)Man(a1-6)]Man(b1-4)GlcNAc(b1-4)GlcNAc
How it was run: as §1

[22] = target: GlcNAc(b1-2)[GlcNAc(b1-4)]Man(a1-3)[GlcNAc(b1-4)][GlcNAc(b1-2)Man(a1-6)]Man(b1-4)GlcNAc(b1-4)GlcNAc
How it was run: as §1

[23] = target: GlcNAc(b1-3)Gal(b1-3)GalNAc
How it was run: as §1

GlcNAc(b1-3)Gal(b1-4)Glc = target: GlcNAc(b1-3)Gal(b1-4)Glc
How it was run: as §1

GlcNAc(b1-3)GalNAc = target: GlcNAc(b1-3)GalNAc
How it was run: as §1

[24] = target: GlcNAc(b1-4)GlcNAc(b1-4)GlcNAc(b1-4)GlcNAc(b1-4)GlcNAc(b1-4)GlcNAc
How it was run: as §1

[25] = target: GlcNAc(b1-4)[GlcNAc(b1-6)]GalNAc
How it was run: as §1

[26] = target: Neu5Ac(a2-3)Gal(b1-3)GalNAc(b1-3)Gal(a1-4)Gal(b1-4)Glc
How it was run: as §1

[27] = target: Neu5Ac(a2-3)Gal(b1-3)GalNAc(b1-4)[Neu5Ac(a2-3)]Gal(b1-4)Glc
How it was run: as §1

[28] = target: Neu5Ac(a2-3)Gal(b1-3)GlcNAc(b1-3)Gal(b1-3)GlcNAc
How it was run: as §1

[29] = target: Neu5Ac(a2-3)Gal(b1-3)[Fuc(a1-4)]GlcNAc(b1-3)Gal(b1-3)[Fuc(a1-4)]GlcNAc
How it was run: as §1

[30] = target: Neu5Ac(a2-3)Gal(b1-4)[Fuc(a1-3)]GlcNAc(b1-3)Gal(b1-4)GlcNAc
How it was run: as §1

[31] = target: Neu5Ac(a2-6)Gal(b1-3)GlcNAc(b1-3)[Gal(b1-4)GlcNAc(b1-6)]Gal(b1-4)Glc
How it was run: as §1

[32] = target: Neu5Ac(a2-6)Gal(b1-4)GlcNAc(b1-2)Man(a1-3)[GlcNAc(b1-2)Man(a1-6)]Man(b1-4)GlcNAc(b1-4)GlcNAc
How it was run: as §1

[33] = target: Neu5Ac(a2-6)Gal(b1-4)GlcNAc(b1-3)GalNAc
How it was run: as §1

[34] = target: Neu5Ac9Ac(a2-6)Gal(b1-4)GlcNAc
How it was run: as §1

Neu5Gc(a2-3)Gal(b1-4)Glc = target: Neu5Gc(a2-3)Gal(b1-4)Glc
How it was run: as §1

[35] = target: Neu5Gc(a2-3)Gal(b1-4)GlcNAc
How it was run: as §1

[36] = target: Neu5Gc(a2-6)Gal(b1-4)GlcNAc
How it was run: as §1

Neu5Gc(a2-6)GalNAc = target: Neu5Gc(a2-6)GalNAc
How it was run: as §1

B1: CwpV (Clostridium difficile), B6EFG6 (protein)
chain: MKIPKKIAAMLTVTMIAGSSTAGIASAQTVATNLTGQERYETAVKISQDGWKNADEVVIVNDSSIADALSATPFAKAKNAPILLTSKDKLNDKTKAEIQRLKAKKVYLIGGTSVLSTNIEKEIKDLKISFERISGAERYQTSLELAKKLDAISDVKKIAVVNGEKGLADAVSVGAPAAQNNMPVILADSKNGTAVADKFIKDAGITQSYVVGGESSISEAVKNKLPNSTRLGGTDRNDTNAKVIKEFYKKTDLKNAYVTKDGMNKQDQLIDALAVGVLGAKNQSPVVLVGKNLSASQKSLVNSKSFDKITKVGGNGNETAFNEMKSLQEVKTVEAKTISELKSAIDKATANDVINFKPTSEVKEAFTIQTDKAVTVNLNGTYTKTVTINMPNGDVNNYAKVDDVVIDDVKDGTFVNYGKITNLKVNDKNGAKIENNSKGEIGSLTVASGASQVKVTNGGKITTVTNNSKGTTIDNKGTISSVKGDNSPTISGNSPSSNSSGGSSSSGGSSGGSSGGSSSSKVGQIKFSATDKQIKMASGDKTVDPSDNTYILKLTNGTVKDGDVKANVKVAGLPSGLDYTAVGNRSANTITITVSGTTSQSIQNDLNNVSVLVKAGAVSGTGATDSIANTTFEIKKYVAAPAVGQLTFDATDKQIKMASGDKTVDPSDDTYVLTLTKGTAKDGDIKANVEVTGLPSGLDYTAEGDSSANTITIPVSGTASPAVQTDLDNVSVLVKAGAVSETTATDSAANATFEVKKYVAPAVGQLTFDATDKQIKMASGDKTVDPSDDTYVLTLTKGTAKDGDIKANVEVTGLPSGLDYTAEGDSSANTITITVSGTASQAVQTDLDNVSVLVKAGAVSETTATDSAANATFEVKKYVAPAIGQLTFDATDKQIKMASGDKTVDPSDDTYVLTLTKGTAKDGDIKANVEVTGLPSGLDYTAEGDSSANTITITVSGTASQAVQTDLDNVSVLVKAGAVSETTATDSAANATFEVKKHASDPISTIGKISSGLSSLFNILK
glycan array binding signal (z-score) [1]: 2.48 | glycan array binding signal (z-score) [2]: 0.041 | glycan array binding signal (z-score) [3]: 0.596 | glycan array binding signal (z-score) [4]: -0.032 | glycan array binding signal (z-score) [5]: -0.249 | glycan array binding signal (z-score) [6]: -0.175 | glycan array binding signal (z-score) [7]: 0.07 | glycan array binding signal (z-score) [8]: 0.365 | glycan array binding signal (z-score) [9]: 0.538 | glycan array binding signal (z-score) (Gal(a1-4)Gal(b1-4)GlcNAc): 2.24 | glycan array binding signal (z-score) [10]: 9.72 | glycan array binding signal (z-score) [11]: 2.79 | glycan array binding signal (z-score) (Gal(b1-3)Gal(b1-4)GlcNAc): -0.025 | glycan array binding signal (z-score) [12]: -0.249 | glycan array binding signal (z-score) [13]: 0.622 | glycan array binding signal (z-score) [14]: -0.248 | glycan array binding signal (z-score) [15]: -0.26 | glycan array binding signal (z-score) [16]: -0.34 | glycan array binding signal (z-score) (Gal3S(b1-4)Glc): -0.29 | glycan array binding signal (z-score) [17]: 6.4 | glycan array binding signal (z-score) [18]: 2.68 | glycan array binding signal (z-score) (GlcA(b1-3)GlcNAc): 8.78 | glycan array binding signal (z-score) [19]: -0.192 | glycan array binding signal (z-score) [20]: 0.469 | glycan array binding signal (z-score) [21]: -0.124 | glycan array binding signal (z-score) [22]: -0.317 | glycan array binding signal (z-score) [23]: -0.217 | glycan array binding signal (z-score) (GlcNAc(b1-3)Gal(b1-4)Glc): -0.297 | glycan array binding signal (z-score) (GlcNAc(b1-3)GalNAc): -0.322 | glycan array binding signal (z-score) [24]: 1.05 | glycan array binding signal (z-score) [25]: -0.284 | glycan array binding signal (z-score) [26]: 11.2 | glycan array binding signal (z-score) [27]: -0.101 | glycan array binding signal (z-score) [28]: -0.328 | glycan array binding signal (z-score) [29]: 0.484 | glycan array binding signal (z-score) [30]: 0.368 | glycan array binding signal (z-score) [31]: -0.21 | glycan array binding signal (z-score) [32]: -0.249 | glycan array binding signal (z-score) [33]: 0.056 | glycan array binding signal (z-score) [34]: -0.322 | glycan array binding signal (z-score) (Neu5Gc(a2-3)Gal(b1-4)Glc): -0.229 | glycan array binding signal (z-score) [35]: -0.046 | glycan array binding signal (z-score) [36]: -0.292 | glycan array binding signal (z-score) (Neu5Gc(a2-6)GalNAc): -0.29
